According to PubChem BioAssay (EPA / NIEHS):
Inconclusive results are not listed. Calls of active or inactive are those of the source. How the source made its calls, unless noted: active means hit-call score of the fitted dose curve at least 0.9, where 1 is the maximum; inactive means score below 0.9.

Legend:
[1] = Tanguay_ZF_120hpf_MUSC: Oregon State University Tanguay Lab 120 Hour Post-fertilization zebrafish Assay for Muscle Malformation (AID 2284401)
How it was run: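 Scored as a binary brightfield endpoint at 120 hpf, fitted versus DMSO. Single dechorionated wild-type (Tropical 5D) zebrafish embryos per well, statically exposed at 28C from 6 hpf onward with final DMSO 0.64%.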

[2] = CCTE_Shafer_MEA_dev_firing_rate_mean: CCTE's Neural Network Formation Assay for Mean Firing Rate, Shafer Lab (AID 2284031)
How it was run: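 Spike frequency (spikes/recording length, averaged over active electrodes) was recorded on days 5, 7, 9 and 12 and collapsed to AUC; rat cortical cultures received compound continuously over 12 days of network development.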

[3] = CCTE_Shafer_MEA_dev_per_burst_spike_percent: CCTE's Neural Network Formation Assay for Percent of Spikes in a Burst, Shafer Lab (AID 2284032)
How it was run: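 Value is trapezoidal AUC over recordings on days 5, 7, 9 and 12 of the well-mean fraction of spikes falling in single-electrode bursts; rat cortical cultures exposed continuously from plating, treatment renewed DIV 5 and 9, fitted downward against DMSO.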

[4] = CCTE_Shafer_MEA_dev_burst_rate: CCTE's Neural Network Formation Assay for Burst Rate, Shafer Lab (AID 2284042)
How it was run: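 Cells plated, treated day 0; recorded DIV 5, 7, 9, 12; fed and re-treated DIV 5, 9. Endpoint: bursts per recording time, active-electrode well mean, trapezoidal AUC, fitted in decreasing direction against DMSO baseline.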

[5] = CCTE_Shafer_MEA_dev_burst_duration_mean: CCTE's Neural Network Formation Assay for Mean Burst Duration, Shafer Lab (AID 2284045)
How it was run: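 Mean single-electrode burst duration (first to last spike), averaged over bursting electrodes per well, then integrated as area-under-curve across recordings at days 5, 7, 9 and 12. Rat cortical cultures on MEAs, compound present from plating, refreshed at feeds.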

[6] = CCTE_Shafer_MEA_dev_interburst_interval_mean: CCTE's Neural Network Formation Assay for Mean Interburst Interval, Shafer Lab (AID 2284046);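 further: well-mean interburst interval of bursting electrodes as AUC over four recording days; curve fitted for decrease in interburst interval relative to DMSO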
How it was run: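 Developing rat cortical networks on 48-well MEAs receive compound from the day of plating. Burst intervals from each active electrode are averaged per well, and AUC over the recording days is fitted in the negative direction against DMSO.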

[7] = CCTE_Shafer_MEA_dev_inter_network_spike_interval_mean: CCTE's Neural Network Formation Assay for Mean Inter-network Spike Interval, Shafer Lab (AID 2284047)
How it was run: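 Rat cortical cultures, 1.5 x 10^5 cells/well on 48-well MEA plates; continuous exposure days 0–12, medium and compound refreshed DIV 5, 9. Mean time between consecutive network-spike peaks; AUC across DIV 5/7/9/12; DMSO baseline, negative fitting direction.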

[8] = CCTE_Shafer_MEA_dev_network_spike_number: CCTE's Neural Network Formation Assay for Number of Network Spikes, Shafer Lab (AID 2284048);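 further: synchronized bursts across electrodes counted on days 5 7 9 12 and integrated as AUC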
How it was run: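 Number of network spikes (coordinated firing across electrodes) recorded on days 5, 7, 9 and 12 and summarised as area under the curve. Rat cortical cultures on MEA, continuous compound exposure with full medium/treatment exchange at DIV 5 and 9.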

[9] = CCTE_Shafer_MEA_dev_network_spike_peak: CCTE's Neural Network Formation Assay for Mean Number of Electrodes in Network Spike, Shafer Lab (AID 2284049)
How it was run: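 Rat cortical primary culture, 1.5 x 10^5 cells/well, 48-well MEA (16 electrodes/well). Dosing day 0 through DIV 12, full media/compound exchange DIV 5, 9. AxIS adaptive spike detection; AUC over days 5/7/9/12; loss-of-signal vs DMSO.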

[10] = CCTE_Shafer_MEA_dev_spike_duration_mean: CCTE's Neural Network Formation Assay for Mean Spike Duration, Shafer Lab (AID 2284051);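 further: mean network spike duration pooled as area under curve over DIV 5 to 12 recordings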
How it was run: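 Readout is the average length of network spikes, clustered firing across electrodes, summed over DIV 5, 7, 9 and 12 as area under the curve. Neurons from rat cortex developed networks on MEA plates under continuous 12-day exposure.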

[11] = CCTE_Shafer_MEA_dev_network_spike_duration_std: CCTE's Neural Network Formation Assay for Standard Deviation of Network Spike Duration, Shafer Lab (AID 2284052);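 further: hits are decreases in network spike duration SD versus DMSO vehicle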
How it was run: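 Read-out is the trapezoidal area-under-the-curve across recordings made on days 5, 7, 9 and 12, fitted in the negative direction against DMSO baseline. Neurons were primary rat cortical cells treated from day 0, with treatment renewed at each feed.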

[12] = CCTE_Shafer_MEA_dev_per_network_spike_spike_number_mean: CCTE's Neural Network Formation Assay for Mean Number of Spikes in a Network Spike, Shafer Lab (AID 2284053)
How it was run: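 Continuous twelve-day exposure of developing rat cortical networks grown over 16 microelectrodes per well; spontaneous firing is captured at four time points, and the per-network-spike spike number is integrated over development by trapezoidal AUC.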

[13] = CCTE_Shafer_MEA_dev_per_network_spike_spike_percent: CCTE's Neural Network Formation Assay for Percent of Spikes in a Network Spike, Shafer Lab (AID 2284054)
How it was run: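 Metric: fraction of spikes falling in a 0.05 s window at network-spike peaks. Recordings were made on days 5, 7, 9 and 12 and collapsed by trapezoidal AUC. Cultures were rat cortical neurons on MEA plates, dosed continuously from plating, re-dosed at media changes.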

[14] = CCTE_Shafer_MEA_dev_LDH: CCTE's Lactate Dehydrogenase Assay for Cytotoxicity in the Neural Network Formation Assay, Shafer Lab (AID 2284068; active means hit-call score of the fitted dose curve at least 0.9, where 1 is the maximum;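 further: exposure for twelve days from plating with re-dosing on DIV 5 and 9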)
How it was run: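 Cytotoxicity companion to network-formation recordings: rat cortical neurons received compound over 12 days of development, re-dosed at DIV 5 and 9 feeds. Viability was inferred from LDH enzyme activity relative to DMSO.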

[15] = CCTE_Shafer_MEA_dev_mutual_information_norm: CCTE's Neural Network Formation Assay for Mutual Information Normalization, Shafer Lab (AID 2284091)
How it was run: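 Shared information across electrodes, tracked on days 5, 7, 9 and 12 of network development and collapsed as trapezoidal area under the curve. Rat cortical cultures were treated continuously from plating, with treatment renewed at feeds on DIV 5 and 9; DMSO baseline, negative-direction fit.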

[16] = CCTE_Mundy_HCI_Cortical_Synap_Neur_Matur_NeuriteSpotCountPerNeuriteLength: CCTE's Synaptogenesis and Neurite Maturation Assay in rat cortical cells for Neurite Spot Count per Neurite Length, Mundy Lab (AID 2284210)
How it was run: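 Synaptophysin spots per unit neurite length, measured by automated imaging of MAP2/synaptophysin/Hoechst-stained neurons. Cultures from rat cortex received chemical at DIV 7 with media change through DIV 12; glial growth arrested by AraC at DIV 5; DMSO baseline.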

[17] = CCTE_Mundy_HCI_Cortical_Synap_Neur_Matur_BPCount: CCTE's Synaptogenesis and Neurite Maturation Assay in rat cortical cells for Branch Point Count, Mundy Lab (AID 2284211)
How it was run: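 HCI read-out of branch points from MAP2/synaptophysin/Hoechst immunofluorescence; rat cortical cultures, AraC DIV 5, dosing DIV 7, fixed DIV 12; fit in positive direction vs DMSO baseline.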

[18] = CCTE_Mundy_HCI_Cortical_NOG_NeuriteCount: CCTE's Neurite Outgrowth Assay in rat cortical cells for Neurite Count, Mundy Lab (AID 2284212);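 further: cells fixed about two days after chemical exposure began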
How it was run: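 Rat cortical primary cells; compound added 2 h post-plating, 1/10 dilution of working solution. Anti-betaIII-tubulin/AF488 ICC; ArrayScan neurite count vs DMSO.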

[19] = CCTE_Mundy_HCI_Cortical_NOG_NeuriteLength: CCTE's Neurite Outgrowth Assay in rat cortical cells for Neurite Length, Mundy Lab (AID 2284213)
How it was run: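 First, rat primary cortical cells were plated and, 2 h later, given test chemical as a 1/10 dilution. Finally, βIII-tubulin immunostaining enabled automated imaging of neurite length.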

[20] = CCTE_Mundy_HCI_Cortical_Synap_Neur_Matur_NeuriteLength: CCTE's Synaptogenesis and Neurite Maturation Assay in rat cortical cells for Neurite Length, Mundy Lab (AID 2284214)
How it was run: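 Neurite length quantified by automated high-content imaging of MAP2, synaptophysin and Hoechst staining. Rat cortical cells received chemical from DIV 7 to DIV 12 […], glial growth arrested by AraC at DIV 5; DMSO baseline.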

[21] = CCTE_Mundy_HCI_Cortical_Synap_Neur_Matur_SynapseCount: CCTE's Synaptogenesis and Neurite Maturation Assay in rat cortical cells for Synapse Count, Mundy Lab (AID 2284218)
How it was run: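 High-content imaging of synaptophysin puncta per MAP2-positive neuron (Hoechst nuclei) in rat cortical cells exposed DIV 7–12 after glial arrest with AraC at DIV 5; decrease relative to DMSO scored.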

[22] = CCTE_Mundy_HCI_hN2_NOG_NeuriteCount: CCTE's Neurite Outgrowth Assay in human hN2 cells for Neurite Count, Mundy Lab (AID 2284219; active means hit-call score of the fitted dose curve at least 0.9, where 1 is the maximum)
How it was run: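 In this morphology assay, hNP1-derived neurons received test chemical 2 h post-plating and were fixed two days later in warm paraformaldehyde/sucrose containing Hoechst 33342. Neurites, labelled by rabbit anti-βIII-tubulin (1:800) and Alexa Fluor-488 (1:500), were counted automatically.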

[23] = CCTE_Mundy_HCI_hN2_NOG_NeuriteLength: CCTE's Neurite Outgrowth Assay in human hN2 cells for Neurite Length, Mundy Lab (AID 2284220; active means hit-call score of the fitted dose curve at least 0.9, where 1 is the maximum)
How it was run: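 Plate hNP1-derived neurons, then add chemical 2 h later as a 1/10 dilution. Stain with anti-βIII-tubulin then Alexa Fluor-488 secondary, and image automatically to measure neurite length.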

[24] = CCTE_Mundy_HCI_Cortical_Synap_Neur_Matur_NeuriteCount: CCTE's Synaptogenesis and Neurite Maturation Assay in rat cortical cells for Neurite Count, Mundy Lab (AID 2284222)
How it was run: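 Chemical exposure runs DIV 7–12 in rat cortical cultures, glia suppressed by AraC at DIV 5; measurement is at DIV 12. Imaging-derived neurite counts are fitted against DMSO baseline.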

[25] = CCTE_Mundy_HCI_Cortical_Synap_Neur_Matur_CellBodySpotCount: CCTE's Synaptogenesis and Neurite Maturation Assay in rat cortical cells for Cell Body Spot Count, Mundy Lab (AID 2284223)
How it was run: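 Rat primary cortical cultures received AraC at DIV 5 to arrest glia, were dosed with chemical at DIV 7 with media change, and were fixed at DIV 12 (288.33 h). Synaptophysin puncta on MAP2-positive cell bodies per neuron were counted by high-content imaging versus DMSO.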

[26] = CCTE_Mundy_HCI_Cortical_NOG_NeuronCount: CCTE's Neurite Outgrowth Assay in rat cortical cells for Neuron Count, Mundy Lab (AID 2284236; active means hit-call score of the fitted dose curve at least 0.9, where 1 is the maximum;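 further: neurons counted by imaging betaIII-tubulin and Hoechst stained cortical cells; cells exposed to compound for about 48 hours before fixation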)
How it was run: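 Read-out: neuron number by high-content imaging of betaIII-tubulin (Alexa Fluor-488) and Hoechst-labelled rat primary cortical cells.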

[27] = CCTE_Mundy_HCI_Cortical_NOG_BPCount: CCTE's Neurite Outgrowth Assay in rat cortical cells for Branch Point Count, Mundy Lab (AID 2284237)
How it was run: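 Measured 50.33 h after dosing, this morphology endpoint uses rat primary cortical cultures labelled for betaIII-tubulin. Branch points are quantified by high-content imaging, with DMSO as negative control and baseline.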

[28] = CCTE_Mundy_HCI_hNP1_Casp3_7: CCTE's Caspase-Glo 3/7 Assay in human neuroprogenitor cells for Apoptosis, Mundy Lab (AID 2284240)
How it was run: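 Apoptosis is scored by activated caspase-3/7 luminescence in WA09-derived neural progenitor cells, measured 26.5 h after chemical dosing. Values represent gain of signal relative to DMSO vehicle.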

[29] = CCTE_Mundy_HCI_hNP1_CellTiter: CCTE's Cell Titer-Glo 2 Assay in human neuroprogenitor cells for Viability, Mundy Lab (AID 2284241; active means hit-call score of the fitted dose curve at least 0.9, where 1 is the maximum)
How it was run: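 Human neural progenitor cells (hNP1, WA09-derived) were plated on poly-L-ornithine/laminin and grown 40 to 44 hours at 37 °C, 5% CO2 before chemical addition. Twenty-four hours later, ATP was measured by CellTiter-Glo luminescence; loss of signal versus DMSO indicates reduced viability.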

Measured: outcome

O=C(O)C(F)(F)C(F)(F)C(F)(F)C(F)(F)C(=O)O
inactive: [1]

C=CCN1CC[C@]23c4c5ccc(O)c4O[C@H]2C(=O)CC[C@@]3(O)[C@H]1C5
not listed: [1]
inactive: all other assays above
